# Values joined by “and” are separate entries in the source; they are usually repeats but may differ in a detail not shown here. Equal entries are not always repeated. Inconclusive results are not listed. Some structures have more than one record in an assay (separate samples or runs), and their calls can disagree. Active and inactive are the calls of the source. The calls were made as follows: active = hit-call score of the fitted dose curve at least 0.9, where 1 is the maximum; inconclusive = response in the unintended direction; inactive = score below 0.9.
# What was measured:
# [1] = target: Estrogen receptor beta (Homo sapiens) (UniProt Q92731); assay: ATG_hERb_XSP2: Attagene TRANS-FACTORIAL Multi-Species (XSP2) HepG2 Assay for human Estrogen Receptor (ERb) (AID 2283813);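 also: actives raise reporter mRNA above DMSO so AC50 reflects agonist induction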
# Method in brief: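 Transient TRANS reporter system in HepG2: after 24 h of chemical, RNA is reverse-transcribed, reporter cDNA amplified, FAM-labelled and sized by capillary electrophoresis. Induction of the human ERb-Gal4 reporter is measured relative to DMSO.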
# [2] = target: zebrafish Estrogen Receptor (ER1), esr1 (gene 259252) (UniProt P57717); assay: ATG_zfER1_XSP2: Attagene TRANS-FACTORIAL Multi-Species (XSP2) HepG2 Assay for zebrafish Estrogen Receptor (ER1) (AID 2283816)
# Method in brief: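 After 24 h compound exposure, RNA from transfected HepG2 cells was reverse-transcribed and reporter transcripts resolved by capillary electrophoresis. The TRANS format reads exogenous zebrafish ER1-Gal4 chimera activity on GAL4-UAS elements; gain of signal against DMSO.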
# [3] = target: chicken Estrogen Receptor (ERa), ESR1 (gene 396099) (UniProt P06212); assay: ATG_chERa_XSP2: Attagene TRANS-FACTORIAL Multi-Species (XSP2) HepG2 Assay for chicken Estrogen Receptor (ERa) (AID 2283817);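 also: actives raise reporter signal above DMSO so AC50 reflects ER activation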
# Method in brief: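 Readout: fluorescent reporter-transcript fragments resolved by capillary electrophoresis after RT-PCR and HpaI cut. Chicken ERa-Gal4 fusion in transiently transfected HepG2, dosed for 24 h; activity taken as increase over DMSO baseline.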
# [4] = test system: zebrafish Estrogen Receptor (ER2a), gene 317734; assay: ATG_zfER2a_XSP2: Attagene TRANS-FACTORIAL Multi-Species (XSP2) HepG2 Assay for zebrafish Estrogen Receptor (ER2a) (AID 2283818);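 also: hits raise reporter mRNA so AC50 reflects activation of zebrafish ER2a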
# Procedure: (§1) ATG_XSP2_multi-species_TRANS is a cell-based, multiplexed assay created by modifying the existing Attagene TRANS-FACTORIAL system to include a panel of nuclear receptors from some or all the following species: human (Homo sapiens), mouse (Mus musculus), frog (Xenopus laevis), zebrafish (Danio rerio), chicken (Gallus gallus), and turtle (Chrysemys picta). The ECOTOX-FACTORIAL format uses HepG2, a human liver cell line, with measurements taken at 24 hours after chemical dosing in a 24-well plate. Xsp2 included 3 nM 6-alpha-fluorotestosterone and 1.5 nM norgestrel to stimulate the androgen receptor.ATG_zfER2a_XSP2 is one of 29 assay components measured or calculated from the ATG_XSP2_multi-species_TRANS assay. It is designed to make measurements of mRNA induction, a form of inducible reporter, as detected with fluorescence intensity signals by Reverse transcription polymerase chain reaction (RT-PCR) and Capillary electrophoresis technology.The assay endpoint ATG_zfER2a_XSP2 was analyzed in the positive analysis fitting direction relative to DMSO as the negative control and baseline of activity. Using a type of inducible reporter, measures of mRNA for gain-of-signal activity can be used to understand the reporter gene at the transcription factor-level as they relate to the gene ER. Furthermore, this assay endpoint can be referred to as a primary readout, because this assay has produced multiple assay endpoints where this one serves a reporter gene function. To generalize the intended target to other relatable targets, this assay endpoint is annotated to the nuclear receptor intended target family, where the subfamily is steroidal.
# (§2) Human liver HepG2 cells are transiently transfected with multiple reporter transcription units (MRTUs) in 6-well plates using FuGene 6 reagent (Roche; 3 ml FuGene/1 mg DNA). The MRTU constructs are regulated by a cis-regulating element (promoter). […] A major difference between the CIS and TRANS system is that in CIS activities of endogenous TFs are measured, whereas the TRANS assay evaluates changes in activities of exogenous, chimeric NR-Gal4 proteins. […] At the end of 24 hour incubation, total RNA was isolated using TriZol reagent (Invitrogen). The isolated RNA is then reverse-transcribed using oligo(dT) primer and Mo-MLV reverse transcriptase (Invitrogen) with DNAse I (Ambion) treatment for 30 min. The one-tenth of the produced cDNA was amplified by PCR using Taq DNA polymerase (Invitrogen) and two reporter sequence-specific primers. The PCR products were fluorescently labeled by primer extension with 6-arboxyfluorescein (6-FAM) 5'-labeled reporter sequence-specific primer (2 min at 95 C, 20 s at 68 C and 10 min at 72 C) and these products were digested with 5U of HpaI (New England Biolabs) for 2h at 37 C. The fragments were purified using Qiaquick PCR columns (Qiagen), analyzed on an ABI 3130xL genetic analyzer (Applied Biosystems) with peak positions identified by using a set of X-rhodamine (ROX)-labeled MapMarker1000 molecular weight standards (BioVentures). The raw capillary electrophoresis data was processed using Attagraph software (Attagene).
# [5] = test system: frog Estrogen Receptor (ER), gene 398734; assay: ATG_frER1_XSP2: Attagene TRANS-FACTORIAL Multi-Species (XSP2) HepG2 Assay for frog Estrogen Receptor (ER) (AID 2283821);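 also: hits raise reporter mRNA above DMSO baseline so potency means agonist or activator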
# Procedure: as §1, with “receptor.ATG_frER1_XSP2” for “receptor.ATG_zfER2a_XSP2”, “ATG_frER1_XSP2” for “ATG_zfER2a_XSP2”
# as §2
# [6] = test system: zebrafish Estrogen Receptor (ER2b), gene 317733; assay: ATG_zfER2b_XSP2: Attagene TRANS-FACTORIAL Multi-Species (XSP2) HepG2 Assay for zebrafish Estrogen Receptor (ER2b) (AID 2283823);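 also: fitted upward as reporter gain over DMSO so potency reflects activation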
# Method in brief: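 Transfect HepG2 with GAL4-UAS reporter constructs; dose chemicals, 24 h; isolate RNA, RT-PCR, FAM-label, HpaI digest; capillary electrophoresis. Gain-of-signal vs DMSO.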
# [7] = target: GAL4 Transcription Factor (Internal Marker), GAL4 (gene 855828) (UniProt P04386); assay: ATG_GAL4_XSP2: Attagene TRANS-FACTORIAL Multi-Species (XSP2) HepG2 Assay for GAL4 Transcription Factor (Internal Marker) (AID 2283814);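 also: GAL4 reporter mRNA background control in MRTU transfected cells not a receptor target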
# Method in brief: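 Background-control readout: gain-of-signal fitted against DMSO. After 24 h exposure of transfected HepG2 (MRTU, GAL4-UAS reporters; 3 nM 6-alpha-fluorotestosterone, 1.5 nM norgestrel present), transcripts quantified by RT-PCR and capillary electrophoresis fluorescence.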
# [8] = test system: turtle Androgen Receptor (AR), gene 101947425; assay: ATG_trAR_XSP2: Attagene TRANS-FACTORIAL Multi-Species (XSP2) HepG2 Assay for turtle Androgen Receptor (AR) (AID 2283815);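 as to AC50: reporter mRNA from a Gal4 chimera of turtle AR measured by RT-PCR; potency for gain of reporter signal meaning activation above DMSO baseline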
# Method in brief: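 Reporter transcripts were quantified via RT-PCR and capillary electrophoresis and fitted upward against DMSO. Transiently transfected human HepG2 cells carrying NR-Gal4 chimeras were exposed 24 h, with 3 nM 6-alpha-fluorotestosterone plus 1.5 nM norgestrel added.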
# [9] = test system: chicken Androgen Receptor (AR), gene 422165; assay: ATG_chAR_XSP2: Attagene TRANS-FACTORIAL Multi-Species (XSP2) HepG2 Assay for chicken Androgen Receptor (AR) (AID 2283819);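 also: hits raise reporter mRNA above DMSO so potency is for activation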
# Method in brief: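 Readout is reporter mRNA induction via RT-PCR/capillary electrophoresis after 24 h chemical exposure, positive direction relative to DMSO. Transiently transfected HepG2 express chimeric chicken AR–GAL4; AR stimulated by 3 nM 6-alpha-fluorotestosterone and 1.5 nM norgestrel.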
# [10] = ATG_M_19_XSP2: Attagene TRANS-FACTORIAL Multi-Species (XSP2) HepG2 Assay for M32 Transcription Factor (Internal Marker) (AID 2283822)
# Method in brief: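 Internal background marker in a multi-species nuclear receptor TRANS panel: transfected HepG2 cells exposed 24 h, with 3 nM 6-alpha-fluorotestosterone and 1.5 nM norgestrel present. Readout is RT-PCR of reporter transcripts resolved by capillary electrophoresis, gain-of-signal versus DMSO.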
# Estrogen receptor beta (Homo sapiens), sequence (Q92731 whole entry, looked up, the tested form may be a part): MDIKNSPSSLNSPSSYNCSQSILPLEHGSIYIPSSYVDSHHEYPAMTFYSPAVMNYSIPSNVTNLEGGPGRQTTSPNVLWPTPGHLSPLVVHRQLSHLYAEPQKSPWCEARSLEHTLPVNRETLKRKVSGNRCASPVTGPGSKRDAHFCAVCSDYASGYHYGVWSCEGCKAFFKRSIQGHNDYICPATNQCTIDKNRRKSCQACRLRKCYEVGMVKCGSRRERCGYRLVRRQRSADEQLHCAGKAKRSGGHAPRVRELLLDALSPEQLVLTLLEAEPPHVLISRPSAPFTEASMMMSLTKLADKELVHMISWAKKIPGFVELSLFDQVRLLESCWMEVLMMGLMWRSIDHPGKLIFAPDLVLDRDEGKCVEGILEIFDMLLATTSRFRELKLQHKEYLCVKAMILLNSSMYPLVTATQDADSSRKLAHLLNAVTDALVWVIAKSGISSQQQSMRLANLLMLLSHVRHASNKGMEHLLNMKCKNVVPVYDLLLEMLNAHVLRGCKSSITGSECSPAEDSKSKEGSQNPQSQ
# zebrafish Estrogen Receptor (ER1), esr1 (gene 259252), sequence (P57717 whole entry, looked up, the tested form may be a part): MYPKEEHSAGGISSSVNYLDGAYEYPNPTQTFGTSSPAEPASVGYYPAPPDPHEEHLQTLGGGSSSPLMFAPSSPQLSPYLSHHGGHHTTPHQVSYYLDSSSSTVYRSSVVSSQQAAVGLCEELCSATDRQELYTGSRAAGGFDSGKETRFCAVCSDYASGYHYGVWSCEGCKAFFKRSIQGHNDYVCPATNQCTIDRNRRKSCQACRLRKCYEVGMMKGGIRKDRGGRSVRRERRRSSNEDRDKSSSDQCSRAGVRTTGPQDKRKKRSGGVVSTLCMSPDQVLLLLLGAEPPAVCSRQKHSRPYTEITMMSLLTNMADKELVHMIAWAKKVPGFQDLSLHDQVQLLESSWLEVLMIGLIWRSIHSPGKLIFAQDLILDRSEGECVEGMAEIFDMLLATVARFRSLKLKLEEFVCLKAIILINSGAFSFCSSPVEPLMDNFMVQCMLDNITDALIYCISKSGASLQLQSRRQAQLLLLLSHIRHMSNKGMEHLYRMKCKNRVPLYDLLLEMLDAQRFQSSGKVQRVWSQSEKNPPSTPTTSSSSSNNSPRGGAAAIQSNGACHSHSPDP
# chicken Estrogen Receptor (ERa), ESR1 (gene 396099), sequence (P06212 whole entry, looked up, the tested form may be a part): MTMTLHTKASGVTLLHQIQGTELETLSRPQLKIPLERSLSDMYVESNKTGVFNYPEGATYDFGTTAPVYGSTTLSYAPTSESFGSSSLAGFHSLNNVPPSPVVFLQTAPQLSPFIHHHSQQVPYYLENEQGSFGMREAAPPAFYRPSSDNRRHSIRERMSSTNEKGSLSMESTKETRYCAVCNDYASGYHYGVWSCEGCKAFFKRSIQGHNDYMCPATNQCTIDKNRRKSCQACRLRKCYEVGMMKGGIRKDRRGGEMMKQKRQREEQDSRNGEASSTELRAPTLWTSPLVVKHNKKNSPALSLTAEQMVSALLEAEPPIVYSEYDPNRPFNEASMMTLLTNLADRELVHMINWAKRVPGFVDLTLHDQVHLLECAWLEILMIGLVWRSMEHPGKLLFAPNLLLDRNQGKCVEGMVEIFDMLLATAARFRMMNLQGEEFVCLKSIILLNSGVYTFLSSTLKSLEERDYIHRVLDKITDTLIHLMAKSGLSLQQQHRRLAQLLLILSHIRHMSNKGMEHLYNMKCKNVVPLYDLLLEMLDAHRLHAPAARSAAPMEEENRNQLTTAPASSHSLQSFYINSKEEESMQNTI
# GAL4 Transcription Factor (Internal Marker), GAL4 (gene 855828), sequence (P04386 whole entry, looked up, the tested form may be a part): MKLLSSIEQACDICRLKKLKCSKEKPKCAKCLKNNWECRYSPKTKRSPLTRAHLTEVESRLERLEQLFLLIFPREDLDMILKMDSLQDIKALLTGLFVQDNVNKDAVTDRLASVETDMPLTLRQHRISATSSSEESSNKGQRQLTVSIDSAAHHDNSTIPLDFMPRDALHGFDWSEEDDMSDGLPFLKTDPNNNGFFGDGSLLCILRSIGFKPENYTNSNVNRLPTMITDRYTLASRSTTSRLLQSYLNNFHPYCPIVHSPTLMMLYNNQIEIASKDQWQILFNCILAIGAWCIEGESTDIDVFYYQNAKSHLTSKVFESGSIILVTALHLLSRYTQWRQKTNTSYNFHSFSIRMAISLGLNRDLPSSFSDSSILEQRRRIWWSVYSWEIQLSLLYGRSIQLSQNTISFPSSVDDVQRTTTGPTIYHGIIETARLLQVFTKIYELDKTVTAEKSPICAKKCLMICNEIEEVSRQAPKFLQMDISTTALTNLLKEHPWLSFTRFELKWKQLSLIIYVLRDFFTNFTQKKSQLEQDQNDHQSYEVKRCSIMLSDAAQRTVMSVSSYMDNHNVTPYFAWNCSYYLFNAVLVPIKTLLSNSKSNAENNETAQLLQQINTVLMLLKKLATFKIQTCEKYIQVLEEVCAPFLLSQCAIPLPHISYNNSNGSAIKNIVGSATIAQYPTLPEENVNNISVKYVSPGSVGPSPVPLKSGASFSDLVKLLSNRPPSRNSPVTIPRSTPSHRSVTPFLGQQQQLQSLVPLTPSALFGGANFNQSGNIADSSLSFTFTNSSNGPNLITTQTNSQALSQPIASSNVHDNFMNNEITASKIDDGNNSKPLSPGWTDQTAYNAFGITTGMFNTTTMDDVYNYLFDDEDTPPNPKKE
compound,measurement,setting,value
CC(O)(CS(=O)(=O)c1ccc(F)cc1)C(=O)Nc1ccc(C#N)c(C(F)(F)F)c1 (configuration not stated),outcome,[1],inactive
same,outcome,[2],inactive
same,outcome,[3],inactive
same,outcome,[4],inactive
same,outcome,[5],inactive
same,AC50,[6],50.4 µM (active)
same,outcome,[6],inactive
[Cl][Sn]([c]1ccccc1)([c]1ccccc1)[c]1ccccc1,outcome,[3],inactive
same,AC50,[5],0.925 µM (active)
same,outcome,[6],inactive
CCOP(=S)(OCC)O/N=C(\C#N)c1ccccc1,outcome,[1],inactive
same,outcome,[7],inactive
same,outcome,[8],inactive
same,AC50,[2],6.85 µM (active)
same,outcome,[2],inactive
same,AC50,[3],6.64 µM (active) and 5.37 µM (active)
same,AC50,[4],4.38 µM (active)
same,outcome,[4],inactive
same,AC50,[9],17.8 µM (active)
same,outcome,[9],inactive
same,outcome,[5],inactive
same,AC50,[6],19 µM (active) and 8.31 µM (active)
O=c1oc2ccccc2c(O)c1C(CC(O)c1ccc(-c2ccc(Br)cc2)cc1)c1ccccc1 (configuration not stated),outcome,[2],inactive
same,outcome,[9],inactive
same,outcome,[10],inactive
same,outcome,[6],inactive
COCCl,outcome,[1],inactive
same,outcome,[8],inactive
same,outcome,[2],inactive
same,outcome,[3],inactive
same,AC50,[4],34.8 µM (active)
same,outcome,[4],inactive
same,outcome,[9],inactive
same,AC50,[5],19.8 µM (active)
same,outcome,[5],inactive
same,outcome,[10],inactive
same,AC50,[6],65.6 µM (active)
same,outcome,[6],inactive
Oc1cc(Cl)c(Cl)cc1Cl,AC50,[1],20.3 µM (active)
same,outcome,[1],inactive
same,outcome,[7],inactive
same,AC50,[8],7.74 µM (active) and 2.23 µM (active)
same,outcome,[2],inactive
same,AC50,[3],29.9 µM (active)
same,outcome,[3],inactive
same,AC50,[4],21.9 µM (active)
same,outcome,[4],inactive
same,AC50,[9],6.4 µM (active) and 3.09 µM (active)
same,AC50,[5],18.8 µM (active)
same,outcome,[5],inactive
same,outcome,[10],inactive
same,AC50,[6],68.6 µM (active) and 22.9 µM (active)
